Consider seven compounds from PubChem BioAssay.

Test [1] in a line: optical density shifts of acrAB sulA E. coli – strain DRC41, OD650, 48 h, E. coli filamentation inducer project, primary screen (AID 1152).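 Note: E. coli MC1000 strain DRC41 lacking acrAB efflux pump and sulA.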 The settings on record: higher = more signal, called active from +8 up or from −8 down.
Test [2] is described as follows: probe aLefty1 binding on compound microarray – biochemical, small-molecule microarray, 635/667 nm fluorescence, primary screen (AID 1153).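 Note: score merges spot fluorescence with signal-to-noise ratio from the scanned slide images.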 The conditions noted are these: higher = more signal.
A short description of test [3]: plasmodial surface anion channel blockers, osmotic lysis – cell-based, P. falciparum Indochina, OD700, 1 h, primary screen (AID 1154). The conditions noted are these: P. falciparum Indochina infected RBC osmotic lysis, higher = more signal, called active from +8 up or from −8 down.
Test [4] in a line: plasmodial surface anion channel blockers, osmotic lysis – cell-based, P. falciparum Indochina, OD700, 2 h, primary screen (AID 1155).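 Note: lysis reports solute entry through the parasite surface anion channel PSAC.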 The conditions noted are these: P. falciparum Indochina infected erythrocytes, higher = more signal, called active from +8 up or from −8 down.
Test [5] can be described thus: changes in parasitized red cell lysis, either direction – P. falciparum Indochina, OD700, 3 h, PSAC antagonist project, primary screen (AID 1156). The settings on record: P. falciparum-infected erythrocytes, osmotic lysis, higher = more signal, called active from +8 up or from −8 down.
The nature of test [6]: plasmodial surface anion channel blockers, osmotic lysis – cell-based, P. falciparum Indochina, OD700, 18 h, primary screen (AID 1157). The conditions noted are these: P. falciparum Indochina infected erythrocytes, osmotic lysis OD700, 18 h; higher = more signal, called active from +8 up or from −8 down.
Test [7] is described as follows: S6 kinase pathway phospho-S6 level changes – cell-based, A549, cytoblot, luminescence, serum-stimulated, primary screen (AID 1158).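 Note: serum-stimulated A549 lung adenocarcinoma cells; signal is phosphorylated S6 detected by cytoblot immunostaining with HRP secondary.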 The conditions noted are these: 5 h, higher = more signal.
In test [8] the target is NADPH oxidase 2 (Homo sapiens) (UniProt P04839). The test is described as follows: compounds shifting NOX2 Amplex Red fluorescence – cell-based, HEK293-NOX2, PMA-stimulated, NOX inhibitor project, primary screen (AID 1159). Note: test concentration not given here. The conditions noted are these: 45 min, higher = more signal, called active from +8 up or from −8 down.
Chain of NADPH oxidase 2 (Homo sapiens) (P04839 whole entry, looked up): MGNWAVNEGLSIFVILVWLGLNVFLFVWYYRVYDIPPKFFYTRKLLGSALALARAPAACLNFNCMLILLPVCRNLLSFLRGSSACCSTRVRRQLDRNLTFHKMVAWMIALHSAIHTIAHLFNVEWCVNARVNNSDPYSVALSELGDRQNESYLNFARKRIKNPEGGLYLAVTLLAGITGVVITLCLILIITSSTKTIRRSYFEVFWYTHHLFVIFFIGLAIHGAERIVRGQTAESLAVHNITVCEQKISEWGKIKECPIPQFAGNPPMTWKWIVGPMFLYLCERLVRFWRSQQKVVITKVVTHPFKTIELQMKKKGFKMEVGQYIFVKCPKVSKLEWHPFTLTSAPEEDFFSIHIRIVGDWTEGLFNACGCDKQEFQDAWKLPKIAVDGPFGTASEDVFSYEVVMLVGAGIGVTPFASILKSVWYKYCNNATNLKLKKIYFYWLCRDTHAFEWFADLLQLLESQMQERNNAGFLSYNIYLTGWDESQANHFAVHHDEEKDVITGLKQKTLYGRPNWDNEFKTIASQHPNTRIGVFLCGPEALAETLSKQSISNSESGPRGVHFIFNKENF
Test [9] has as its target NADPH oxidase 4 (Homo sapiens) (UniProt Q9NPH5). The test is described as follows: compounds shifting NOX4 Amplex Red fluorescence – cell-based, HEK293-NOX4, tetracycline-induced, NOX inhibitor project, primary screen (AID 1160). The settings on record: HEK293-NOX4, Amplex Red H2O2 fluorescence, 45 min; higher = more signal, called active from +8 up or from −8 down.
Test [10] has as its target NADPH oxidase 5 (Homo sapiens) (UniProt Q96PH1). The test is described as follows: compounds shifting NOX5 Amplex Red fluorescence – cell-based, HEK293-NOX5, NOX inhibitor project, primary screen (AID 1161). The conditions noted are these: HEK293-NOX5, ionomycin, 45 min, higher = more signal.
A short description of test [11]: compound effects on lung adenocarcinoma cell viability – A549, calcein-AM fluorescence, 48 h, basal, profiling panel (AID 1162). Note: test concentration not given here. The settings on record: higher = more signal.
The nature of test [12]: compound effects on differentiated 3T3-L1 adipocyte viability – cell-based, 3T3-L1 adipocytes, calcein-AM fluorescence, 48 h, basal, profiling panel (AID 1163). Note: test concentration not given here. The conditions noted are these: 3T3-L1 adipocytes viability, higher = more signal.
Test [13] in a line: compound effects on hepatocellular carcinoma cell viability – HepG2, calcein-AM fluorescence, 48 h, basal, profiling panel (AID 1164). Note: test concentration not given here. The conditions noted are these: higher = more signal.
Test [14] in a line: compound effects on multiple myeloma cell viability – MM1S, calcein-AM fluorescence, 48 h, basal, profiling panel (AID 1165). Note: test concentration not given here. The conditions noted are these: higher = more signal.
Test [15] can be described thus: calcein-AM signal in unstimulated myeloma cells – cell-based, calcein-AM fluorescence, 48 h, PK04 Diversity Set, profiling panel (AID 1166).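 Note: cells grown under basal conditions without added stimulus; test concentration not given here.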 The conditions noted are these: RPMI8226 myeloma viability, higher = more signal.
Test [16] is described as follows: JC-1 mitochondrial signal, unstimulated HepG2 cells – cell-based, JC-1 fluorescence, 24 h, 100 nL compound, profiling panel (AID 1167). Note: test concentration not given here. The settings on record: HepG2 mitochondrial potential, higher = more signal.
Test [17] can be described thus: JC-1 mitochondrial signal, unstimulated adipocytes – cell-based, JC-1 fluorescence, 3T3-L1 adipocytes, 24 h, 100 nL compound, profiling panel (AID 1168). Note: test concentration not given here. The conditions noted are these: JC-1 mitochondrial fluorescence, higher = more signal, called active from +8 up or from −8 down.
Test [18] is described as follows: JC-1 mitochondrial signal, unstimulated myeloma cells – cell-based, JC-1 fluorescence, RPMI8226, 24 h, 100 nL compound, profiling panel (AID 1169). Note: test concentration not given here. The settings on record: JC-1 mitochondrial potential fluorescence, higher = more signal.
A short description of test [19]: JC-1 mitochondrial signal, unstimulated MM1S myeloma – cell-based, JC-1 fluorescence, 24 h, 100 nL compound, profiling panel (AID 1170). Note: test concentration not given here. The conditions noted are these: MM1S mitochondrial potential, higher = more signal.
A short description of test [20]: resazurin metabolic signal in A549 cells – cell-based, resazurin fluorescence, 24 h, PK04 Diversity Set, profiling panel (AID 1171). Note: test concentration not given here. The settings on record: A549 viability, higher = more signal, called active from +8 up or from −8 down. A general note: Resazurin is reduced to fluorescent resorufin, in cell work by metabolically active cells.

Active and inactive are the calls of the source.

Chain of NADPH oxidase 5 (Homo sapiens) (Q96PH1 whole entry, looked up): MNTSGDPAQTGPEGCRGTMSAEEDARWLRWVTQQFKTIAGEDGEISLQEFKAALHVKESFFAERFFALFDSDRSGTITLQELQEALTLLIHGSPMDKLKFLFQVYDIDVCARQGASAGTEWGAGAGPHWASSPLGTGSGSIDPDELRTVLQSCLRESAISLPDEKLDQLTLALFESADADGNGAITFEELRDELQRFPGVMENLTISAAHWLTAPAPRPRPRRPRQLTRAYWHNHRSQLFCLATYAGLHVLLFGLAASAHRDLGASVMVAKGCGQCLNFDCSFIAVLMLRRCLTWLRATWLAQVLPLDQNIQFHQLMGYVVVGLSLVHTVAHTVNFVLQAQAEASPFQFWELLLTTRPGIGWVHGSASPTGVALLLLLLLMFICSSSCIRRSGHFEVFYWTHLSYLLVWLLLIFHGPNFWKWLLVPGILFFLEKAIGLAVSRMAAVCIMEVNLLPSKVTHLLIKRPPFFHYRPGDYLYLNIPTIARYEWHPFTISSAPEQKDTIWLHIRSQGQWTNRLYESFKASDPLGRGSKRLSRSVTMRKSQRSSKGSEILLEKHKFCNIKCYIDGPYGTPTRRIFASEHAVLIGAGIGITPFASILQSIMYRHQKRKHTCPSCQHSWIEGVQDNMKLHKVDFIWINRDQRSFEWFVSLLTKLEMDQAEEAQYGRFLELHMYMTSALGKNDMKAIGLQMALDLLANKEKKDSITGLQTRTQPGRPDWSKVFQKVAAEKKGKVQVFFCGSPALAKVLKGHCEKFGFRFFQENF
Chain of NADPH oxidase 4 (Homo sapiens) (Q9NPH5 whole entry, looked up): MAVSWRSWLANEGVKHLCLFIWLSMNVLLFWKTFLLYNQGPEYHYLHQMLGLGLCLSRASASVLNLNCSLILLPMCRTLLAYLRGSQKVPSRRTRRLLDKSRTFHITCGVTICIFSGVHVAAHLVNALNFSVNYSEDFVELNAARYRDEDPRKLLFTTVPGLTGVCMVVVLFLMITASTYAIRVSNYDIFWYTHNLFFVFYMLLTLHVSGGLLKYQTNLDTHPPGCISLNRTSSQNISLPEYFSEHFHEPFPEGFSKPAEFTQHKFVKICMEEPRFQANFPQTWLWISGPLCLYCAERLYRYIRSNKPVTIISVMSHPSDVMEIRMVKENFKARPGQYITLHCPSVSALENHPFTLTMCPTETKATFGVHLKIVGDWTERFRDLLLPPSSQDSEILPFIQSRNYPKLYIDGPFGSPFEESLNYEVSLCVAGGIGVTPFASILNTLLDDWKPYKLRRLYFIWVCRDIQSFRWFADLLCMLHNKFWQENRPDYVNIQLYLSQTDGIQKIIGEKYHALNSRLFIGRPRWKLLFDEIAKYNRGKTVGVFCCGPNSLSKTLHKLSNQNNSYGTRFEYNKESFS

Consider `COc1cc2c(cc1OC)CN(C(=O)[C@@H]1[C@H]3C(=O)O[C@H](c4ccccc4)[C@H](c4ccccc4)N3[C@H](c3ccccc3OCCO)[C@@]13C(=O)Nc1ccc(C#CCCO)cc13)CC2`, for which the z-score in test [1] was 0.761 (inactive); in [3], 2.28 (inactive); in [4] it was 1.05 (inactive); in [5] it was 0.85 (inactive); in test [6], 0.565 (inactive); in test [7], 0.212. The z-score was 1.29 (inactive) in test [8]; 1.15 (inactive) in [9]; 0.301 in test [10]; 1.26 in test [11]; 0.784 in [12]; 0.665 in test [13]. In addition, the z-score in [14] is -0.777; in test [15], -0.803; in test [16], 0.453; in [17], 1.2 (inactive); in test [18] it was -1.21; in test [19], -0.107. In addition, the z-score in test [20] is 1.28 (inactive). This compound also displayed a composite z-score in test [2] of 0.751.
Turning to `CCOC(=O)C1=C[C@@H](C(C)(C)C)N(S(=O)(=O)c2ccc(C)cc2)[C@H]1c1ccc(F)cc1`, the z-score was -1.68 (inactive) in test [1]; 0.957 (inactive) in [3]; 0.716 (inactive) in test [4]; -0.862 (inactive) in test [5]; 0.634 (inactive) in test [6]; -0.827 in [7]. Besides, the z-score in test [8] was -0.829 (inactive); in test [9] it was -0.217 (inactive); in test [10], 0.821; in test [11] it was -1.5; in [12], 0.131; in [13] it was -1.71. For the same compound, the z-score in test [14] is -1.55; in test [15], -3; in [16], 4.5; in test [17], -0.43 (inactive); in test [18] it was -1.03; in [19] it was -0.781. The z-score in test [20] is 0.627 (inactive). The composite z-score in [2] is -0.0162.
Regarding `CC1CC/C=C\[C@H]2OC34C=CCN(Cc5ccccc5)C(=O)[C@H]3N(CCCO)C(=O)[C@@H]4C2C(=O)O1` (stereo not given in full), the z-score was 0.144 (inactive) in test [1]; 0.329 (inactive) in test [3]; -0.093 (inactive) in [4]; -0.316 (inactive) in test [5]; -0.254 (inactive) in test [6]; -0.102 in test [7]. The z-score in test [8] is 1.66 (inactive); in test [9], 0.366 (inactive); in test [10], 3.18; in test [11] it was -0.0905; in test [12], 0.324; in test [13], -0.0453. The z-score was -0.142 in [14]; 0.197 in test [15]; 0.0693 in test [16]; 0.237 (inactive) in test [17]; -0.0499 in test [18]; 1.68 in [19]. The z-score in [20] is -0.433 (inactive). Also, the composite z-score in test [2] was -0.147.
For the compound `CCOC(=O)C1=CC[C@@H](c2ccccc2)N(S(=O)(=O)c2ccc(C)cc2)[C@H]1c1ccccc1C`, the z-score in test [1] is -0.36 (inactive); in test [3], 1.57 (inactive); in test [4] it was 0.678 (inactive); in [5], -0.569 (inactive); in test [6] it was 0.879 (inactive); in [7] it was -0.102. In addition, the z-score in test [8] was 0.515 (inactive); in test [9], 0.226 (inactive); in test [10], 0.963; in test [11], -1.42; in [12] it was 0.068; in [13], -0.0628. The z-score was -0.247 in test [14]; -0.734 in [15]; 2.59 in test [16]; -0.134 (inactive) in test [17]; -0.275 in [18]; -0.271 in [19]. Besides, the z-score in test [20] is 2.32 (inactive). In addition, in test [2], the composite z-score worked out at 0.589.
Take `Cc1ccc(S[C@]2(C(=O)O)CC(=O)N(C(C)C)[C@@H]2c2ccc(CO)cc2I)cc1`: the z-score was 3.35 (inactive) in test [1]; 14.3 (active) in test [3]; 1.02 (inactive) in test [4]; 0.532 (inactive) in test [5]; -0.263 (inactive) in test [6]; 2.24 in [7]. Besides, the z-score was 0.899 (inactive) in test [8]; -2.47 (inactive) in [9]; 0.852 in [10]; 2.14 in [11]; 0.827 in test [12]; 1.65 in test [13]. For the same compound, the z-score in [14] was -2.36; in test [15] it was -0.902; in test [16] it was 0.0957; in test [17], -0.386 (inactive); in test [18], -0.527; in test [19], -0.56. Further, the z-score in [20] was 0.667 (inactive). The compound also had a composite z-score in [2] of 0.775.
As for `COc1ccc(C#Cc2ccc3c(c2)[C@]2(C(=O)N3)[C@H](c3ccccc3OCCO)N3[C@H](c4ccccc4)[C@H](c4ccccc4)OC(=O)[C@H]3[C@@H]2C(=O)Nc2nc3ccccc3s2)cc1`, the z-score in test [1] is -0.89 (inactive); in [3], 1.35 (inactive); in [4], 1.67 (inactive); in [5], 1.46 (inactive); in [6], 0.457 (inactive); in test [7], -0.0333. The z-score is -1.26 (inactive) in test [8]; -0.977 (inactive) in test [9]; -4.34 in test [10]; 0.855 in test [11]; 0.453 in [12]; -0.543 in [13]. Further, the z-score in test [14] was -2.43; in [15] it was -2.65; in [16] it was -3.4; in test [17], 2.29 (inactive); in test [18], -0.631; in test [19], -1.28. Moreover, in test [20], the z-score was -2.07 (inactive). Also, the composite z-score in test [2] amounted to 1.78.
Take `N#Cc1ccc(NN2C(C(O)C(c3ccccc3)c3ccccc3)C=CC3C(=O)N(c4ccccc4)C(=O)C32)cc1` (stereo not given): the z-score is -0.0948 (inactive) in test [1]; 5.66 (inactive) in test [3]; 0.96 (inactive) in test [4]; 0.891 (inactive) in test [5]; 1.24 (inactive) in [6]; 0.151 in test [7]. For the same compound, the z-score in test [8] is -1.99 (inactive); in test [9], -2.82 (inactive); in [10] it was -2.49; in test [11], 0.825; in test [12], -1.53; in test [13], 0.361. Also, the z-score in [14] was 0.0017; in test [15], 0.103; in [16], 0.913; in test [17], -0.435 (inactive); in test [18] it was -0.812; in [19], -0.379. In test [20], the z-score was -0.386 (inactive). In addition, the composite z-score in test [2] is 0.651.
